Source: PubChem
Compounds with a hit are over-represented: about 3.7% of the library has one in this group of screens.
Bead autofluor – flagged as autofluorescent in microsphere protease counterscreen. AID 624483. 360,000 tested, 3.1% active. fluorescence intensity (no concentration beside the values). compound autofluorescence counterscreen, microsphere flow cytometry; hits give high values; in the data active = fluorescence intensity above about 16000; inconclusive = no clear call, values can overlap the other calls
Anthrax LF inh2 – inhibitors of Bacillus anthracis lethal factor protease. multiplex microsphere protease cleavage assay, LF. inhibition, % at 10 µM. AID 588501. 360,000 tested, 0.12% active. P15917; note: plate controls were buffer without enzyme for full effect and enzyme alone for no effect
BoNT-A LC inh2 – inhibitors of Botulinum neurotoxin A light chain protease; multiplex microsphere protease substrate cleavage, flow cytometry; inhibition, % at 10 µM; 360,000 tested, 0.17% active; AID 588499; note: plate controls were buffer without enzyme for full effect and enzyme alone for no effect
BoNT-F LC inh – BoNT F light chain protease inhibition | Multiplex microsphere protease cleavage assay, flow cytometry | inhibition, % at 10 µM | 360,000 tested, 0.22% active | AID 588497; in the data active = inhibition above about 35%, passing the limit was not always enough; inconclusive = no clear call, values can overlap the other calls; note: plate controls were buffer without enzyme for full effect and enzyme alone for no effect
MazF activator – increases E. coli MazEF RNase cleavage of RNA; P0AE70; activation, % at 20 µM; 350,000 tested, 0.32% active; AID 504720; FAM/BHQ RNA-DNA oligo cleavage fluorescence, 5 h; in the data active = activation above about 50%
Target sequence (P0AE70 whole entry, looked up): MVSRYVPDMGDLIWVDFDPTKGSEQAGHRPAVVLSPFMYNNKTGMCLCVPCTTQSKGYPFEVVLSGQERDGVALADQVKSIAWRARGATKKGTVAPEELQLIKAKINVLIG
* marks the source's active call; other numbers are inactive results; u = inconclusive; x = not tested or not shown. Cut-off read from the data, not from the text of the source, unless noted: active = inhibition above about 30%; inconclusive = no clear call, values can overlap the other calls; inactive = below that.

SMILES | Bead autofluor | Anthrax LF inh2 | BoNT-A LC inh2 | BoNT-F LC inh | MazF activator
COc1ccccc1CNC(=O)c1ccc(CS(=O)(=O)c2ccccc2OC)o1 | 22833* | -2.7 | -2.3 | -4.0 | 1.9
O=C(Nc1ccc(Br)cc1)c1cccnc1N1CCOCC1 | 5509 | -5.4 | -0.9 | -4.9 | 0.9
O=C(Nc1ccc(Cl)cc1)N1CCSc2ccccc21 | 23243* | 0.3 | 1.4 | -0.8 | 0.3
CCCCN(C)CCNC(=O)c1cc2c(-c3cccc(OC)c3)nn(C)c2s1 | 4003 | -0.5 | 3.5 | 11.5 | 14.0
O=C(C[C@H]1C[C@@H]2c3cc(NC(=O)c4ccc5c(c4)OCO5)ccc3O[C@@H]2[C@H](CO)O1)NCc1cc(F)ccc1F | 3404 | -1.1 | 0.1 | -2.4 | 8.3
O=C(Nc1cccc2ccccc12)c1csc(COCCO)n1 | 3978 | 0.3 | 0.0 | -2.1 | x
CCn1c(CNC(=O)c2ccccc2F)nnc1SCC(=O)NC1CCCCC1 | 2241 | -2.4 | -0.5 | -2.8 | 5.9
CCCCCCCCC(c1nc2ccccc2[nH]1)N1CCN=C(c2ccccc2)C1=O (stereo not drawn) | 4329 | 1.7 | -0.8 | -6.9 | x
Cc1ccc(C)n1-c1nc(=S)[nH][nH]1 | 16597* | -0.9 | -0.8 | -0.6 | 0.2
C=CCn1c(C)cc(C(=O)CSc2nc3ccccc3c(=O)[nH]2)c1C | 3072 | -0.5 | -0.4 | -2.7 | -0.6
CCCCn1c(CN2CCN(c3cccc(Cl)c3)CC2)nc2c1c(=O)n(C)c(=O)n2C | 19625* | -11.7 | 6.1 | 7.4 | 0.4
CC1(C)CC(=O)C2=C(C1)OC(N)=C(C#N)C21CCN(Cc2ccccc2)CC1 | 14003 | 4.0 | -3.4 | 4.1 | 50.3*
COc1ccc(N2C(=O)CCC2=O)c(OC)c1 | 4042 | 1.3 | 0.1 | -2.6 | 12.1
CC[C@]12c3[nH]c4ccc(OC)cc4c3CCN1C(=O)C(CC(=O)NCCCOC)C[C@@H]2C(=O)N1CCN(C(=O)C2CC2)CC1 (stereo partly drawn) | 3579 | -6.6 | -0.3 | -14.6 | 75.1*
Cc1nnc(SCC(=O)N2CCC(c3noc4ccc(F)cc34)CC2)s1 | 10796 | 0.8 | -0.1 | -2.6 | 2.4
CC(C)OC(=O)CSc1nnc(-c2cnccn2)n1Cc1ccco1 | 3271 | 2.5 | 0.0 | 2.7 | 0.7
C=CCn1c(SCC(=O)Nc2cc(C)nn2-c2ccccc2)nnc1C1CCCCC1 | 23513* | -3.1 | u | -5.1 | -12.7
CCOC(=O)CSc1nnc(NCC(=O)OC)c(=O)[nH]1 | 21379* | 0.5 | -5.6 | -6.8 | 5.3
CCNC(=O)CC1C(=O)N(c2ccc(F)cc2)C(=O)N1CCc1ccc(OC)cc1 (stereo not drawn) | 20994* | -1.2 | -0.8 | -0.6 | -0.8
CC(C)Cc1nc2oc3c(NCC4CCCO4)ncnc3c2c2c1CCC2 (stereo not drawn) | 18869* | 1.7 | u | 2.8 | -11.5
CCc1ccc(C2C3=C(CC(C)(C)CC3=O)Nc3c2c(=O)[nH]c2nc(C)nn32)cc1 (stereo not drawn) | 21959* | -1.3 | u | -8.3 | 0.5
Cc1nn(Cc2ccc(Cl)cc2)c(C)c1NC(=O)c1cc(-c2ccc3c(c2)OCO3)on1 | 10100 | -3.8 | -1.7 | -8.9 | -32.4
CN1CCN(NC(=O)c2cc([N+](=O)[O-])cc([N+](=O)[O-])c2)CC1 | 18837* | 0.8 | 2.1 | -1.9 | 1.6
COc1ccc(Cl)cc1NC(=O)N1CCN(C2CCCCC2)CC1 | 20816* | -1.8 | u | -3.0 | -5.5
CCOc1ccc2[nH]cc(C(=O)NCc3ccccc3)c(=O)c2c1 | 4167 | -3.9 | 0.3 | u | 9.0
SMILES | Bead autofluor | Anthrax LF inh2 | BoNT-A LC inh2 | BoNT-F LC inh | MazF activator
Cc1ccc(C2(CC(=O)N3CCCC3)CCOC(C(C)C)C2)cc1 (stereo not drawn) | 5863 | 3.6 | -0.1 | -1.7 | -6.6
COc1ccc(-c2oc3c(c2-c2cnc(OC)nc2)C(O)CC3)cc1 (stereo not drawn) | 4329 | -6.8 | -0.7 | 5.9 | x
O=C(O)CCCNS(=O)(=O)c1ccc(F)cc1 | 24742* | -1.2 | -1.5 | -2.6 | 6.5
Cc1ccc(CNC(=O)c2ccc(S(=O)(=O)N3CCCCCC3)cc2)cc1 | 3339 | 2.8 | 0.1 | 0.9 | 1.9
CCCCOCCCNC(=O)C[C@@H]1C[C@@]2(C(=O)OCC)CCC=C2N(Cc2ccccc2)C1=O | 6023 | 0.6 | 0.5 | -1.6 | x
COc1ccccc1N1CCc2c(C)nc3c(OC)cccc3c21 | 22775* | 1.3 | -1.6 | -5.8 | 16.2
Cc1ccc(S(=O)(=O)N(C)c2nonc2C)cc1 | 19642* | 0.6 | 0.8 | -0.7 | 9.2
